ChEMBL document CHEMBL1201862, “PubChem BioAssay data set” (2004)
Among all 360,000 compounds or so, about 11,000 (3.1%) were called active. Another 4% or so got no clear call; they are omitted. No cut-off for these calls is given here. Shown is part of a subset that was picked to be rich in actives.

The compounds below were run against Thioredoxin glutathione reductase (Schistosoma mansoni) (UniProt Q962Y6) (assay: qHTS Assay for the Inhibitors of Schistosoma Mansoni Peroxiredoxins. [Related pubchem assays: 1011 (Confirmation Concentration-Response Assay for Inhibitors of the Schistosoma mansoni Redox Cascade ), 448 (Schistosoma Mansoni Peroxiredoxins (Prx2) and thioredoxin glutathione reductase (TGR) coupled assay)]).
Type: functional
In the case of Cl.N[C@@H](CCC(=O)O)C(=O)O, the Potency is reported as 5.01 µM (active). In the case of Cc1ccc(CNC(=O)C(NS(=O)(=O)c2cccc3nsnc23)C(C)C)cc1 (stereo unspecified), the Potency is reported as “inactive”. For Nc1c2c(nn1-c1ccc(C(=O)O)cc1)CNC2, the Potency was “inactive”. In the case of Cc1c(C(=O)N2CCCCC2)c(S(=O)(=O)NCCc2ccc(Cl)cc2)c(C)n1C, the Potency is reported as “inactive”. For Cc1ccc(CNC(=O)C(=O)NCC2OCCN2S(=O)(=O)c2ccc3c(c2)OCCO3)cc1 (stereo unspecified), the Potency was 631 µM (active). With CC(=O)N1CCc2cc(S(=O)(=O)Nc3ccc(C)cc3)ccc21 the Potency was 316 µM (active).
